Data as given in PubChem BioAssay AID952 (NMMLSC, 2007).
Among all 190,000 compounds or so, about 45 (0.02%) were called active. No stated cut-off is given here; in the data, active means inhibition above about 40%. Only a sample is shown.

molecular target: Bcl-2-like protein 2 (Homo sapiens) (UniProt Q92843); experiment: Bcl-W/Bim complex disruptors – biochemical, multiplexed, bead-based flow cytometry, primary screen (AID 952); details: Bim peptide-Bcl-W binding, at 10 µM, hits give high values;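 further: 0% = bound tracer without compound and 100% = peptide blocker; higher means less fluorescent Bim peptide bound to Bcl-W beads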
Sequence (Q92843 whole entry, looked up): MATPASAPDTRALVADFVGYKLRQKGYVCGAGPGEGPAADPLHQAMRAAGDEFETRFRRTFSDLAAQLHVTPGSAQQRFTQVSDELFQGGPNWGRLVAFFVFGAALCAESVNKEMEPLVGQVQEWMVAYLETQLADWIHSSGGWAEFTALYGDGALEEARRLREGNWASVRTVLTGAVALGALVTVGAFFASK

inhibition, inactive:
CCOC(=O)NC(=O)/C(C#N)=C\c1ccccc1 -2%, Cc1cc(C)cc(NC(=O)N2CCCCCCC2)c1 0%, Cc1[nH]c2ccccc2c1C(=O)COC(=O)c1c(-c2ccccc2)noc1C -1%, COc1cc(SC#N)ccc1N=Cc1c(C)[nH]n(-c2ccc(C)cc2)c1=O 6%, O=C(NCc1ccccc1)C1CCCN(c2nc3ccsc3c(=O)s2)C1 (stereo not given) -4%, CCN(CC)CC(=O)Nc1sc2c(c1C(=O)c1ccccc1C)CCC2 0%, O=C(Nc1nnc(-c2ccco2)o1)c1ccc(S(=O)(=O)N2CCOCC2)cc1 0%, Cc1nc(N2CCOCC2)sc1C(=O)NN 0%, CC1CCN(C(=S)c2cccc([N+](=O)[O-])c2)CC1 0%, N/C(=N\OC(=O)CCCC(=O)O)c1ncc(C(F)(F)F)cc1Cl -1%, Cc1ccc(SC(C)C(=O)NCc2ccc(F)cc2)cc1 (stereo not given) 0%, Cc1ccc(Nc2cc(C)nc3c(C)ccc([N+](=O)[O-])c23)cc1 0%, N#Cc1c(NC(=O)c2ccc(N3CCOCC3)c([N+](=O)[O-])c2)sc2c1CCCC2 -4%, Cc1cc(C)nc(-n2nc(C)cc2NC(=O)c2ccc(F)cc2F)n1 1%, CCc1nn(CCCN2CCN(c3cccc(Cl)c3)CC2)c(=O)n1CCOc1ccccc1 -5%, C/C(=N/N1CCN(Cc2cccc3ccccc23)CC1)c1cccnc1 0%, O=C1CC(c2cccc(Cl)c2)CC(O)=C1C=Nc1ccccc1 (stereo not given) -5%, Cc1cnc(C(=O)OCC(=O)N2CCc3ccccc32)cn1 0%, CC(=O)C1(C)N(O)C(C)(C)C(c2cccs2)=[N+]1[O-] (stereo not given) 0%, O=C(OCC(=O)c1cccs1)c1ccc([N+](=O)[O-])o1 0%, O=C(CCl)N(Cc1cccc([N+](=O)[O-])c1)c1cccc(Cl)c1 1%, c1ccc2c(c1)OCCOCCOCCO2 0%, CCOc1cccc2c1OC1(CCCCC1)N1N=C(c3cccnc3)CC21 (stereo not given) -4%, CCCC(=O)Nc1ccc(C(=O)N/N=C/c2ccc[nH]2)cc1 -5%, Cc1ccc(S(=O)(=O)N(C)C)cc1NC(=O)COC(=O)c1c(C)noc1C 0%, Cc1cc(/C=N/NC(=O)c2cccnc2)c(C)n1CC(C)C 1%, CC(=O)Nc1ccc(NC(=O)CSc2nnc(COc3ccccc3C)n2CC2CCCO2)cc1 (stereo not given) -2%, Cc1cc(C)n2nc(C(=O)N3CCN(Cc4ccc5c(c4)OCO5)CC3)nc2n1 -2%, C/C(=N/Nc1ccc(Cl)cc1)c1cnnc(-c2ccccc2)n1 -1%, O=C(O)/C=C/C(=O)NNc1ccc([N+](=O)[O-])cc1 5%, CCOC(=O)c1cccc(NC(=O)CCOc2ccccc2)c1 -1%, O=C(Cn1nnc2ccccc2c1=O)NCc1ccc(Cl)cc1 -1%, CSc1nc2ccccc2c(=O)n1Cc1ccc(F)cc1 0%, COc1ccc(NC(=S)NCC2CCN(c3ccc(OC)cc3)C2)cc1 (stereo not given) 0%, CCOc1ccc(N2C(=O)/C(=C/c3ccc(C)o3)N(C)C2=S)cc1 4%, O=c1[nH]n2c(-c3ccccc3)nc(O)c2c2ccccc12 -1%, COc1ccc(C(C(=O)NC2CCCCC2)N(C(=O)CCl)c2ccccc2Cl)cc1 (stereo not given) 0%, OC(CNCc1ccc(Cl)c(Cl)c1)c1ccccc1 (stereo not given) 0%, O=C(COc1ccc(Cl)cc1[N+](=O)[O-])N1CCCCC1 3%, Cc1nccn1CC(=O)N/N=C/c1ccc(O)c(O)c1 -5%, CN(Cc1nc2ccc(F)cc2[nH]1)Cc1nc(CC2CC2)no1 -6%, Nc1nnc(SCC(=O)OCc2ccc(Cl)c(Cl)c2)s1 3%, CN(C)CCOc1cccc(Br)c1 -3%, Clc1cc(-c2ccc(/C=N/n3cnnc3)o2)ccc1Br 0%, CCC(=O)N(Cc1cc2ccccc2[nH]c1=O)c1ccc(OC)cc1 0%, CCOC(=O)c1cnc2c(c(C)nn2CC)c1Cl -1%, CN(C)/N=C/c1cn(-c2ccccc2)nc1-c1cccnc1 1%, Cc1cc(C)n(-c2ccc(C(=O)O)cc2[N+](=O)[O-])n1 0%, CCCCNC(=O)C1CCC(CNS(=O)(=O)c2ccc(NC(C)=O)cc2)CC1 (stereo not given) 1%, C=CCn1c(=NC(=O)c2cccs2)sc2cc(NC(C)=O)ccc21 0%, O=C(NNC(=S)NCc1ccccc1)c1ccc(OC(F)F)cc1 1%, CC(=O)c1cccc(-n2nnnc2SCC(=O)NNC(=O)C2CCCCC2)c1 0%, CC(=O)c1cc(C#N)c(SCC(=O)Nc2nccs2)nc1C -1%, COCCNC(=O)c1ccc(-n2c(SCc3cccnc3)nc3ccccc3c2=O)cc1 -4%, CCCCN(CC)CCNC(=O)CCNC(=O)Cn1ccc2ccccc2c1=O -2%, CCN(CC(=O)NCc1cccs1)S(=O)(=O)c1ccc(NC(C)=O)cc1 0%, CN(CCC1CCOCC1)Cc1cn[nH]c1-c1ccc(-c2ccccc2)cc1 -1%, O=C(NC(=S)N1CCN(Cc2ccccc2)CC1)c1ccccc1 -3%, CCOC(=O)c1c(NC(=O)C(C)Sc2c[nH]c3ccccc23)sc2c1CCC2 (stereo not given) -3%, COc1cc(NC(=S)NCc2ccco2)c(OC)cc1Cl -1%, O=C(c1ccc(F)cc1)c1cn(Cc2ccc(F)cc2)c2cc3c(cc2c1=O)OCCO3 -4%, COc1cc(C)c(S(=O)(=O)N2CCOCC2)c(C)c1C -3%, Cc1nnsc1C(=O)N/N=C/c1cccc(C(F)(F)F)c1 -2%, CCOC(=O)c1[nH]c2c(c1-c1ccccc1)C(=O)CC(c1ccc(Cl)cc1)C2 (stereo not given) -3%, COc1ccc(N=C2SC(C(=O)Nc3ccc(F)cc3)CC(=O)N2C)cc1 (stereo not given) 0%, CNC(=O)/C(C#N)=C/c1c(F)cccc1Cl -2%, CCn1ncc(CNC(=O)C2(C)CC2(Br)Br)c1C (stereo not given) -4%, Cc1ccc(N(C(=O)C(F)(F)F)C(C(=O)NC2CCCCC2)c2ccncc2)cc1C (stereo not given) -1%, N#Cc1cccc(Nc2c3c(nc4ccccc24)CCCC3)c1 4%, COc1ccc(Cl)cc1NC(=O)CN(C)Cc1ccc(OC)c(OC)c1 -4%, NC(=O)CC[C@@H]1NC(=O)[C@H](CO)NC(=O)c2cc([N+](=O)[O-])cc(I)c2NCC[C@@H](C(N)=O)NC1=O 0%, O=C(/C=C/c1ccc(N2CCOCC2)cc1)c1ccccc1 -4%, CCCC(C)C(=O)OCC(=O)Nc1c(Br)cc(C)cc1Br (stereo not given) 0%, O=S(=O)(c1ccc(F)cc1)N1CCN(C(=S)NC2CCCC2)CC1 0%, COc1cc2c(cc1NC(=O)COC(=O)/C=C/c1ccccc1)oc1ccccc12 -7%, Cc1ccc(N(C(=O)c2sc(C)nc2C)C(C(=O)NC(C)(C)C)c2ccncc2)cc1 (stereo not given) -1%, COc1ccc(C(=O)CSc2nnc(NC(=O)C3CC(=O)N(c4cccc(OC)c4)C3)s2)cc1 (stereo not given) -2%, O=C(Nn1c(-c2ccc(Cl)cc2)nc2ccccc2c1=O)c1cccnc1Cl 10%, Cc1cc(OCCCN2CCN(Cc3ccccc3)CC2)ccc1[N+](=O)[O-] 0%, COc1ccc(Nc2ncc(F)c(N3CCOCC3)n2)cc1 -1%, CCCCCOc1ccc(/C=C/C(=O)NCCc2nc3ccccc3[nH]2)cc1OC -7%, CCCC/C(C)=N/NC(=O)NC1CCCCC1 -3%, COc1ccnc(Oc2ccccc2)c1-c1ncn[nH]1 -1%, N=c1n(CCc2ccccc2)c2ccccc2n1Cc1ccccc1F -6%, COc1ccccc1NC(=S)N1CCN(C(c2ccccc2)c2ccccc2)CC1 1%, O=C(c1ccncc1)N1CCN(c2ccc3ccccc3n2)CC1 0%, Cc1ccc(C(=O)Oc2coc(CSc3nnc(NC(=O)c4cccs4)s3)cc2=O)cc1C -6%, COc1ccc(NC(=O)C(=O)NCC(=O)Nc2cccc(C(F)(F)F)c2)cc1 1%, CCN(CC)C(=O)CS(=O)CC(=O)Nc1cc(OCCOC)c(Cl)cc1Cl (stereo not given) -1%, Brc1cc(/C=N/n2cnnc2)oc1Br -2%, CCc1ccc(CN(C)C(=O)CCc2nnc(-c3ccc(-c4ccccc4)cc3)o2)nc1 1%, CC(C)N(Cc1ccccc1)C(=O)COC(=O)c1cnccn1 -1%, COCC(C)n1c(C)cc(C(=O)CSc2cc(C)c3ccccc3n2)c1C (stereo not given) -6%, O=C(c1cccs1)n1nc(NCc2ccccc2)nc1NCc1ccccc1 0%, Cc1ccc(NCc2n[nH]c(=S)n2-c2ccccc2)cc1Cl 0%, Cc1cc2nc(C(F)(F)F)cc(-c3cccs3)n2n1 0%, O=C1Oc2ccccc2C(=O)/C1=C/c1ccccc1O 0%, Cc1ccc(/C=C/C(=O)Nc2cc(S(=O)(=O)N3CCCCCC3)ccc2OCC(F)(F)F)o1 -2%, Cc1ccc(C2CC(c3cccc(NS(C)(=O)=O)c3)=NN2S(C)(=O)=O)cc1 (stereo not given) -1%, COCCn1c(=O)[nH]c(=O)c2cc(C(=O)c3cc(OC)ccc3O)cnc21 -3%
